This excerpt belongs to a sample that is enriched for hits.
Cycloheximide cs = Cycloheximide Counterscreen for Small Molecule Inhibitors of Shiga Toxin. max response, %. actives 12% (n = 300,000). cell reporter, cycloheximide protein synthesis inhibition counterscreen; in the data active = max response mostly above about 13%, no sharp cut-off; inactive = mostly below about 14%; also: read at 38.3 µM for the half of the compounds with a filed dose; 0% is about no effect
RE007 growth inh = qHTS Assay for Inhibitors of the HIV-1 protein Vpr; S. pombe RE007 Vpr strain, BacTiter-Glo ATP luminescence, 24 h; Potency, µM (doses to about 92.2 µM), for the others: top-dose activity change, negative = less growth, hits mostly inhibitors; actives 0.21% (n = 360,000); AID 651644, 2012; active = well fitted falling curve with a large enough effect; also: potency is read from the fitted curve at half-maximal effect; % is scaled to controls: 0 for no effect and ±100 for the full control effect; nearly all actives have a fitted effect of over 50% in size
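Fission yeast strain RE007, carrying one chromosomally integrated HIV-1 vpr copy, was seeded at OD 0.01 in PMG+AL medium with 23 nL pinned compound. After 24 h at 30 °C and 99% humidity, viability was read by BacTiter-Glo luminescence.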
FBPA Giardia inh = qHTS Assay for Inhibitors of Fructose-1,6-bisphosphate Aldolase from Giardia Lamblia | A8B2U2 | purified Giardia FBPA | Potency, µM (series often up to 59.6 µM), for inactives: at the highest dose activity, negative = inhibition, hits mostly inhibitors | actives 0.71% (n = 290,000); also: potency is read from the fitted curve at half-maximal effect; % is scaled to controls: 0 for no effect and ±100 for the full control effect; nearly all actives have a fitted effect of over 55% in size
Target sequence (A8B2U2 whole entry, looked up): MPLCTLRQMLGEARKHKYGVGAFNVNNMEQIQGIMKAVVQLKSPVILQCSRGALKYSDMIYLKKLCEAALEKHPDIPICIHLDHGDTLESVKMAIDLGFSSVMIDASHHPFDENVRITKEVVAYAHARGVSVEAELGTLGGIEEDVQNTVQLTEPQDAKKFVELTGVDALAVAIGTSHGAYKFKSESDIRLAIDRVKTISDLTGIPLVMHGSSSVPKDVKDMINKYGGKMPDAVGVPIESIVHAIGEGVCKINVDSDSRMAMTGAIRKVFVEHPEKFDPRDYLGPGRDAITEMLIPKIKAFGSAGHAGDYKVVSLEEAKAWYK
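Giardia FBPA (40 nM reagent) was preincubated 10 min at RT with compound (up to 57.5 uM final), then substrate plus GAPDH/TPI/NAD/arsenate coupling system with diaphorase/resazurin was added; resorufin fluorescence (525/598 nm) was read after 20 min.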
LmPK inhibitor = qHTS Assay for Inhibitors of Leishmania Mexicana Pyruvate Kinase (LmPK); Q27686; purified LmPK, Kinase-Glo ATP luminescence, 1 h; Potency, µM (titrated, usually from 57.5 µM), without a hit: at the highest dose activity change, negative = inhibition, usual class: inhibitors; actives 0.37% (n = 290,000); also: potency is read from the fitted curve at half-maximal effect; % is scaled to controls: 0 for no effect and ±100 for the full control effect
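Screened at intermediate enzyme activity to detect both inhibitors and activators: LmPK at 0.1 nM, with a 0.5 nM enzyme column as activation reference. PEP 0.5 mM, ADP 0.1 mM; ATP detected by luminescence after 1 h.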
TbPYK inhibitor = qHTS of Trypanosoma Brucei Inhibitors. pyruvate kinase (Trypanosoma brucei), Q57TT1. TbPYK enzyme, Kinase-Glo Plus ATP luminescence, 45 min. Potency, µM (highest dose often 76.8 µM), inactives show top-dose activity, negative = inhibition, most hits filed as inhibitors. actives 0.12% (n = 410,000); also: potency is read from the fitted curve at half-maximal effect; % is scaled to controls: 0 for no effect and ±100 for the full control effect; nearly all actives have a fitted effect of over 50% in size
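Activity of T. brucei pyruvate kinase was followed by Kinase-Glo Plus luminescence after the enzyme reacted 45 min at room temperature with 130 uM ADP (final) and substrate. Test compounds were added before ADP at multiple concentrations.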
Shiga toxin inh = A qHTS for Small Molecule Inhibitors of Shiga Toxin; AID 2315, 2010; actives 9.2% (n = 290,000); Vero cells, Shiga toxin protein synthesis inhibition reporter; inhibition, % at 38.7 µM; in the data active = inhibition mostly above about 28%, no sharp cut-off; inactive = mostly below about 43%; also: 0% is about no effect
Active calls of the source: *; ? = inconclusive; . = no result given; [ ] = dose if it differs, or a comment. Unless noted, calls follow the shape of the dose curve; as a rule, active = well fitted curve in the direction sought with a large enough effect; inconclusive = small, poorly fitted or top-dose-only effect, or another doubt; inactive = no such curve, though single readings can be large; an effect the other way counts as inactive or inconclusive.

SMILES	Cycloheximide cs	RE007 growth inh	FBPA Giardia inh	LmPK inhibitor	TbPYK inhibitor	Shiga toxin inh
CSc1nc(N)nc(SC2C=CCCC2)c1C#N (stereo unspecified)	25.9*	-6.4%	0.4%	-10.8%	4.4%	60.2
COC(=O)c1ccccc1NC(=O)C1=CC(c2cccs2)=NS(=O)(=O)N1C	1.7	6.4%	3.3%	-0.9%	-10.2%	-0.9
CCCOc1ccc(C(=O)CCNc2cccc(Cl)c2)cc1	25.2*	-3.7%	-0.2%	0.3%	0.5%	129.7*
Cc1ccccc1C(=O)NNC(=O)/C=C\C(=O)O	38.4*	5.6%	-17.9%	2.9%	-10.8%	83.1*
Cc1ccc(CCC(=O)Nc2ccccc2F)s1	32.4*	-21.4%	-4.7%	?	-5.2%	92.6*
O=C1NC(c2cc(Cl)cc([N+](=O)[O-])c2O)Nc2ccccc21 (stereo unspecified)	10.0	2.7%	9.3%	-15.1%	1.1%	17.2
C=CC[C@@H](CC(=O)N[C@H](CO)Cc1ccccc1)C(=O)NC[C@H](OC(=O)[C@@H](CC=C)Cc1ccc(F)cc1)c1ccccc1	.	-7.9%	.	.	7.0%	.
O=C(c1ccco1)n1c(=S)nc2ccccn21	68.1*	-4.3%	?	14.1µM*	-18.6%	115.3*
O=C(Nc1nc(-c2ccc(S(=O)(=O)N3CCCC3)cc2)cs1)c1ccco1	5.2*	-2.2%	-4.4%	6.0%	-6.7%	21.8*
CCOc1ccc(-n2cc(-c3ccc(OC)c(OC)c3)[nH]c2=S)cc1	10.0	2.1%	0.2%	?	1.12µM*	24.6
COc1ccc(/C=N/N2C(=O)CSC2=S)cc1	9.2	-10.2%	-23.0%	2.3%	1.2%	17.3
CC(C)(C)Sc1ccc([N+](=O)[O-])cc1C(=O)Nc1ccncc1	13.3	-3.0%	-0.1%	4.5%	-8.5%	52.1*
COc1ccc(-c2cc(C(=O)NC3CCCC3)no2)cc1OC	24.5*	0.6%	-3.5%	5.0%	-4.1%	26.1*
O=C(Nc1ccc(N2CCOCC2)c(Cl)c1)c1ccccc1Cl	30.0*	-6.4%	-16.4%	1.9%	3.7%	60.1*
Cc1cccc(NC(=S)NC(=O)Cc2ccccc2)c1C	8.0	24.0%	-4.7%	-5.4%	-1.3%	15.5*
O=C(Nc1ccncc1)c1ccccc1Cl	13.0	-11.3%	1.8%	-6.5%	1.5%	37.1*
CC(C)C(N)c1csc(Nc2ccc(C(=O)c3ccccc3)cc2)n1 (stereo unspecified)	.	-11.1%	.	.	-0.6%	.
CC1CCCCC1NS(=O)(=O)c1ccc(S(=O)(=O)NCc2ccncc2)cc1 (stereo unspecified)	5.8	-1.6%	-10.0%	0.8%	5.1%	-6.3
CCC(=O)Nc1ccc(C(=O)N/N=C/c2ccccc2[N+](=O)[O-])cc1	5.6	-1.0%	2.7%	1.3%	2.5%	11.9
COc1cccc(-c2nnc3n2N=C(c2c(OC)cccc2OC)CS3)c1	-2.5	.	16.6%	.	.	-1.5
Cc1ccc(C)c(NC(=O)c2cc(-c3cc(C)c(C)cc3O)n[nH]2)c1	30.1*	9.6%	2.1%	-0.2%	3.9%	61.4*
Cc1ccccc1OC1C=CC(c2ccccc2)OC1CO (stereo unspecified)	.	.	1.7%[12.9 µM]	.	.	.
Cc1c(Cl)cccc1NC(=O)c1ccc(C(=O)Nc2cccc(Cl)c2C)cc1	.	.	.	.	-0.5%	.
COC(=O)c1c(-c2ccc(Cl)cc2)noc1N1CCN(c2cccc(OC)c2)CC1	.	.	.	.	2.5%	.
O=C(CNC(=O)c1ccncc1)N/N=C/c1ccccc1[N+](=O)[O-]	23.2*	0.3%	0.5%	11.6%	-4.0%	57.9*
CC(=O)c1ccc(OC(=O)c2cc3ccccc3oc2=O)cc1	-1.6	.	3.8%	-2.6%	.	24.1
c1ccc(-c2ccccc2-c2nc(-c3ccncc3)no2)cc1	-1.0	-8.0%	0.2%	-11.8%	-3.5%	6.8
Cn1nccc1NC(=O)Nc1cccc(Cl)c1Cl	6.6	-7.3%	13.7%	1.0%	-2.2%	6.4
COc1ccc(/C=C/C(=O)Nc2cccc(S(=O)(=O)N3CCOCC3)c2)cc1OC	.	2.2%	.	.	-0.7%	.
COc1ccc(Br)cc1CNC(=O)c1cnc2sc(N3CCCCCC3)nn2c1=O	.	.	.	.	-0.1%	.
